Tgondii IFNg = blocks Toxoplasma gondii growth in the presence of IFN-gamma. activity change, negative = inhibition, % (test concentration not listed). Toxoplasma gondii growth in IFN-gamma-treated host cells; active compounds read low. AID 1259416. 3.8% of 69,000 active; in the data active means activity change below about -70%, passing the limit was not always enough;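 further: host cells are HeLa cells infected with Toxoplasma gondii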
* hit, by the source's call; i = inactive. Only a selection was taken, and hits are over-represented in it overall.

SMILES | Tgondii IFNg
Cc1ccc2[nH]cc(CCN3CC(C(=O)NCCc4ccc(F)cc4)CC3=O)c2c1 (configuration not stated) | 179
COc1ccc(CC(=O)Nc2ccc(-c3nc(-c4cc(C)ccc4C)co3)cc2)cc1 | -11
Cc1ccc(Cl)cc1NC(=O)C(=O)NCCc1csc(-c2cccc(F)c2)n1 | -64
CC1c2cccn2CCN1Cc1ccc(Sc2nncn2C)o1 (configuration not stated) | 3
COc1cccc2c1C(=O)c1c(O)c3c(c(O)c1C2=O)C[C@@](O)(C(=O)CO)C[C@@H]3O[C@H]1C[C@H](N)[C@H](O)[C@H](C)O1 | -78*
O=C(Nc1ccc(OC(F)(F)F)cc1)c1c(O)c2ccccc2[nH]c1=O | 10
CN1C(=O)C2(NCCc3c2[nH]c2ccc(F)cc32)c2ccccc21 (configuration not stated) | 103
c1ccc(CSc2nnnn2-c2ccc3c(c2)OCO3)nc1 | 26
CCN(C)C(=O)c1cc(-c2ccn(C3CCCC3)n2)n2ccccc12 | -8
Cc1cc(CN(C)Cc2ccc(-n3cccn3)cc2)n[nH]1 | -3
CCOC(=O)c1csc(-c2sccc2COc2ccccc2)n1 | 65
Cc1nc(N2CCOC(C(F)(F)F)C2)c2ccsc2n1 (configuration not stated) | -7
Cc1cnn(Cc2nc(-c3ccc(NC(=O)c4ccc(F)cc4Cl)cc3)oc2C)c1 | -45
Cc1cc(C)cc(S(=O)(=O)Nc2ccc3c(c2)CCC(=O)N3CC(C)C)c1 | -40
COC(=O)c1ccccc1NC(=O)N1CCC2(CC1)Nc1ccccc1-n1cccc12 | 98
COc1cccc(CNC(=O)Nc2ccc(-c3nc(-c4ccc(C)cc4C)co3)cc2)c1 | 9
CCOC(=O)NC(Nc1cc(C)on1)(C(F)(F)F)C(F)(F)F | 94
COc1ccc(-c2nc(N3CCC(Cc4ccccc4)CC3)c3ccccc3n2)cc1 | 18
C[C@@H]1CN([C@H](C)CO)C(=O)c2c(c3ccccc3n2C)-c2ccccc2CO[C@H]1CN(C)Cc1cccc(C(F)(F)F)c1 | -74*
Cc1cccnc1CN1CCN(Cc2sccc2C)CC1 | -3
COc1ccccc1C(=O)Nc1ccc(-c2nc(Cn3nc(C)cc3C)c(C)o2)cc1 | -85*
CCCc1cnc(N2CCN(C(=O)c3c(-c4ccccc4)noc3C)CC2)nc1 | -82*
Cc1ccc(NC(=O)Nc2ccc(-c3nc(-c4ccccc4)co3)cc2)cc1C | 4
CN1CCC2(CCC1=O)CCN(c1nccc(N3CCC(O)CC3)n1)CC2 | -1
COc1ccc(C(=O)NCCc2csc(-c3cccc(C)c3)n2)cc1 | i
SMILES | Tgondii IFNg
Cc1ccc(O[C@@H]2C[C@@H]3CN(C(=O)c4cccn4C)CCN3C2)cc1 | -47
CCCN1C(=O)CCc2cc(NC(=O)c3cc(SC)ccc3Cl)ccc21 | 11
O=C(O)CCC(=O)N1C[C@@H]2CCN(C(=O)c3ccco3)[C@@H]2C1 | 0
Cc1nn(Cc2nc(-c3ccc(NC(=O)c4cccc(F)c4)cc3)oc2C)c(C)c1C | 49
C(#Cc1ccccc1)CN(Cc1nc(-c2ccco2)no1)C1CC1 | -2
Cc1ccc(S(=O)(=O)Nc2cc(C(C)(C)C)sc2C#N)cc1 | 1
COc1c(C)c2c(c(O)c1C/C=C(/C)CCC(=O)O)C(=O)OC2 | -77*
Cc1c(C(=O)NCC(c2ccc3c(c2)OCO3)N(C)C)nnn1-c1ccccc1 (configuration not stated) | -25
CC(=O)NCCOc1ccc(C(=O)N2CCOC(C(F)(F)F)C2)cc1 (configuration not stated) | -44
Cc1oc(-c2ccc(C(=O)NCc3cccs3)cc2)nc1CN1CCc2ccccc21 | -94*
c1ccc2ncc(-c3nccs3)cc2c1 | 101
CCCN1C(=O)CCc2cc(NC(=O)c3ccc(Cl)s3)ccc21 | -90*
CCc1nc(C)c(C(=O)N(C)Cc2csc(C(C)C)n2)o1 | -92*
O=C(CCC(=O)NC1CCCCCCC1)NCC(O)c1ccccc1 (configuration not stated) | 38
CCCc1cc(C(=O)N2CCCC(c3[nH]c4c(C)cccc4c3-c3ccncc3)C2)no1 (configuration not stated) | -116*
Cc1oc(-c2ccccc2)nc1CN1C(=O)CSc2ccc(S(=O)(=O)N3CCOCC3)cc21 | -44
COc1ccc(-n2nc(C(=O)O)nc2C)cc1 | 24
COc1ccc(-c2cc(C(F)(F)F)nn2-c2nc(-c3ccc(C)cc3)cs2)cc1 | 28
C[C@H](CO)N1C[C@H](C)[C@H](CN(C)C(=O)Nc2ccc(C(F)(F)F)cc2)Oc2ccc(NS(=O)(=O)c3ccc(Cl)cc3)cc2CC1=O | 5
Cc1cnccc1CN(C)C(=O)c1cccc(NC(=O)C2CCCO2)c1 (configuration not stated) | -3
CC(C)NC(=O)CN1C(=O)CCc2cc(S(=O)(=O)N3CCCCC3C)ccc21 (configuration not stated) | 36
